# Test results published in publication PMC7862700, “An all-to-all approach to the identification of sequence-specific readers for epigenetic DNA modifications on cytosine”.
# What was measured:
# Assay in all cases: DAPPL (digital affinity profiling via proximity ligation, sequencing); 10 mM Tris-HCl pH 7.5, 50 mM NaCl, 1 mM DTT, 4% glycerol, room temperature, 30 min; GST-TFs on glutathione beads, 16-mer random dsDNA library, 0.1% formaldehyde crosslink after washing; high values mean tight binding
# Conditions in all cases: protein: recombinant; tags: N-terminal GST; dsDNA, one strand shown
# [1] = molecular target: T1, FLI1 (Homo sapiens, UniProt Q01543 1-452)
# T1 sequence: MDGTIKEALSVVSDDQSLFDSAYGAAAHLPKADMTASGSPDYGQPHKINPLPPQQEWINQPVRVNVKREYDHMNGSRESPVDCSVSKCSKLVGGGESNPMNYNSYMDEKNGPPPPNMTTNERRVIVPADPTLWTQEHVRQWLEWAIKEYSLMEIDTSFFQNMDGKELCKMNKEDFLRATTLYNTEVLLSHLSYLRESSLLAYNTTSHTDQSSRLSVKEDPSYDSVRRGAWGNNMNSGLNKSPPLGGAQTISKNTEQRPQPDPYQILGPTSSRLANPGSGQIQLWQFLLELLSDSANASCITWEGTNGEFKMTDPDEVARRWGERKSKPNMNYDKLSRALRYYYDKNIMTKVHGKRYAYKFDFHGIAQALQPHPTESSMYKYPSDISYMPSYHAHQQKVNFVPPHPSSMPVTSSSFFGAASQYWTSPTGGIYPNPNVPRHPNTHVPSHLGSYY
# Procedure, shortened: (§1)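 Pools were built from human transcription factors expressed in yeast as GST fusions, captured on glutathione beads and DNA-barcoded, along with a tag-only sample. Incubation with 200 nmole of a 16-mer random double-stranded DNA library lasted 30 min at room temperature in Tris/NaCl/DTT/glycerol buffer, and was followed by washing, 0.1% formaldehyde crosslinking, proximity ligation, PCR amplification and Illumina NextSeq500 sequencing. Binding signal is the quotient of each hexamer's read frequency for a factor and its frequency for the tag-only sample.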
# [2] = molecular target: T2, ELK1 (Homo sapiens, UniProt P19419 1-428)
# T2 sequence: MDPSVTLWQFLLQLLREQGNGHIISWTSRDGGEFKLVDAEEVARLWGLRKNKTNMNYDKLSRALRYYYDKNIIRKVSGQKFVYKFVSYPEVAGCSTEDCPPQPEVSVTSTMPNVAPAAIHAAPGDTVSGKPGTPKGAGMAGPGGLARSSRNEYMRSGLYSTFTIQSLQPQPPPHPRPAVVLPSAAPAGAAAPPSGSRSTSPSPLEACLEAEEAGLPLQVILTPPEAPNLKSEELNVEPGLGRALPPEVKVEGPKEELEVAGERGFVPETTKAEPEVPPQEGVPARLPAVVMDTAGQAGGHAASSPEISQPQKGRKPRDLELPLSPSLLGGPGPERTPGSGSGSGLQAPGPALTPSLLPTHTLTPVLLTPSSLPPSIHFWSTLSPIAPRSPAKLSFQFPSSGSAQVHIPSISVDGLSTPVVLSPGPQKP
# Procedure, shortened: as §1
# [3] = molecular target: T3, GABPA (Homo sapiens, UniProt Q06546 1-454)
# T3 sequence: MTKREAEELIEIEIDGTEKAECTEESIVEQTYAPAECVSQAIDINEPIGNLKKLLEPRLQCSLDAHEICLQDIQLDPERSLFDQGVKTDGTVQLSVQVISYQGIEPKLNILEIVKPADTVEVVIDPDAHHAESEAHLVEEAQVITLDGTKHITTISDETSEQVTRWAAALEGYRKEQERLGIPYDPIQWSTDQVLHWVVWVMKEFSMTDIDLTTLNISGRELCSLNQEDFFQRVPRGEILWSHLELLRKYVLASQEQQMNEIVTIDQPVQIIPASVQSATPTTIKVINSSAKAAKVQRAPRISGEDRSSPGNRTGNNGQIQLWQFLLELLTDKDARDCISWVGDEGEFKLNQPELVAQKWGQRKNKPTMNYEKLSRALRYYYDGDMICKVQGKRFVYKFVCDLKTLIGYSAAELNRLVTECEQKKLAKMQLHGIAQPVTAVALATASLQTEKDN
# Procedure, shortened: as §1
# [4] = molecular target: T4, ERG (Homo sapiens, UniProt P11308 1-479)
# T4 sequence: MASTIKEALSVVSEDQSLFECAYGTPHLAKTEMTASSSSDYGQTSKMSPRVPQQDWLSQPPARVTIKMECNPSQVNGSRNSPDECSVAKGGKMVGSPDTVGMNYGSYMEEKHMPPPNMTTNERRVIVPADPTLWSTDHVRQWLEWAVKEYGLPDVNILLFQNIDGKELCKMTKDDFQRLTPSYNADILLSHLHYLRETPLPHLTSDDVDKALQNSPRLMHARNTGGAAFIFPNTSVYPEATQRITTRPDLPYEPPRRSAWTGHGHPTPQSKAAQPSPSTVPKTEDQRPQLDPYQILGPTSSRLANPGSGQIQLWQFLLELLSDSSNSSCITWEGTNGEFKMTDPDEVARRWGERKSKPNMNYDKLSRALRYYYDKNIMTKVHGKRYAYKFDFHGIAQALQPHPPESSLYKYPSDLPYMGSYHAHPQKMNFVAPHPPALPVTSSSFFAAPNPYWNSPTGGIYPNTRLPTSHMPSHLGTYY
# Procedure, shortened: as §1
# [5] = molecular target: ELF1 (Homo sapiens, UniProt P32519 1-619)
# Procedure, shortened: as §1
# [6] = molecular target: T5, EHF (Homo sapiens, UniProt Q9NZC4 1-300)
# T5 sequence: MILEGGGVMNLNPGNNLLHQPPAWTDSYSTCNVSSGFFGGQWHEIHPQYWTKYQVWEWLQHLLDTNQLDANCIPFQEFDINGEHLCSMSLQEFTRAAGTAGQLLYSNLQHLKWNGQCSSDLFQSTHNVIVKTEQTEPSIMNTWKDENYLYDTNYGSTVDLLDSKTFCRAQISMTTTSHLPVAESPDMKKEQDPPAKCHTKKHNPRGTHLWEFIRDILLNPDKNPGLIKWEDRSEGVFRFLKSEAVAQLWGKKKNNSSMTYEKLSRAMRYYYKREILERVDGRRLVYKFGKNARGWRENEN
# Procedure, shortened: as §1
# [7] = molecular target: SPI1 (Homo sapiens, UniProt P17947 1-270)
# Procedure, shortened: as §1
# [8] = molecular target: SPIB (Homo sapiens, UniProt Q01892 1-262)
# Procedure, shortened: as §1
# [9] = molecular target: T6, ELK3 (Homo sapiens, UniProt P41970 1-407)
# T6 sequence: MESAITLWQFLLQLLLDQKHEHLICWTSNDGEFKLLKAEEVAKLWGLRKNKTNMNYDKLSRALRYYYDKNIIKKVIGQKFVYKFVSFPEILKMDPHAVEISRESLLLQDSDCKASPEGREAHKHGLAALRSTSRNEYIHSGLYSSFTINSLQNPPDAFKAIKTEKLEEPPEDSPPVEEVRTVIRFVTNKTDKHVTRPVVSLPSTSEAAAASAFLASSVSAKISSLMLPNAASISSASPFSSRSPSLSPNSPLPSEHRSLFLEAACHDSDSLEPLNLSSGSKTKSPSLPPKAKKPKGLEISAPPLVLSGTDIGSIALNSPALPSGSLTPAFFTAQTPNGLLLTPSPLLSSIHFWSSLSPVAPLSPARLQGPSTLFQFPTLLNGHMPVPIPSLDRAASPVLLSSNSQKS
# Procedure, shortened: as §1
# Sequence of ELF1 (P32519 whole entry): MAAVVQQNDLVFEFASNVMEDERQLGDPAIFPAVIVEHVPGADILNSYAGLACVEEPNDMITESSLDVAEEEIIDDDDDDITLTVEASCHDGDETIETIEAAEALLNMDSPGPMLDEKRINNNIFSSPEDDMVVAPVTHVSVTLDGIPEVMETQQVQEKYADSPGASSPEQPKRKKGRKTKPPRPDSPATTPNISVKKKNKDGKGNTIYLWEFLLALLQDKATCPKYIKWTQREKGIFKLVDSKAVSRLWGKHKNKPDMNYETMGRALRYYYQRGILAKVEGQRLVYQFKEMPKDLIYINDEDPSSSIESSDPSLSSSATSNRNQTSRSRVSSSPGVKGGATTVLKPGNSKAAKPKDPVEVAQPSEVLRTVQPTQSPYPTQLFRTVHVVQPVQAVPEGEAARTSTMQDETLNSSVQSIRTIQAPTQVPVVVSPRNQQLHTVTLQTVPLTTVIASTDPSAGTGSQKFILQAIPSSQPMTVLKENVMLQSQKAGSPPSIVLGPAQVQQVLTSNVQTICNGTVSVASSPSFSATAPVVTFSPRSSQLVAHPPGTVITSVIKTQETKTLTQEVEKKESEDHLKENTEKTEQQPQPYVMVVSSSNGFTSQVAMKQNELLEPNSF
# Sequence of SPIB (Q01892 whole entry): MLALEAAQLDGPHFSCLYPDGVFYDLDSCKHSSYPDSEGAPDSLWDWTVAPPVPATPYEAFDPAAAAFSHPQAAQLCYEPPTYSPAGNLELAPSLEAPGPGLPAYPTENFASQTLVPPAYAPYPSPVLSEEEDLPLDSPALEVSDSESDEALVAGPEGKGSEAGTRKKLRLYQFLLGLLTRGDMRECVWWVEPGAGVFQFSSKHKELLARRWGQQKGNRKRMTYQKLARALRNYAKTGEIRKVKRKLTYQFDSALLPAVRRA
Sequence,binding signal [1],binding signal [2],binding signal [3],binding signal [4],binding signal [5],binding signal [6],binding signal [7],binding signal [8],binding signal [9]
CTTGTT,"1.2 fold enrichment (6-mer frequency, TF over GST control)","1.18 fold enrichment (6-mer frequency, TF over GST control)","1.15 fold enrichment (6-mer frequency, TF over GST control)","1.26 fold enrichment (6-mer frequency, TF over GST control)","1.21 fold enrichment (6-mer frequency, TF over GST control)","1.31 fold enrichment (6-mer frequency, TF over GST control)","1.25 fold enrichment (6-mer frequency, TF over GST control)","1.29 fold enrichment (6-mer frequency, TF over GST control)","1.3 fold enrichment (6-mer frequency, TF over GST control)"
CTCCAT,"1.34 fold enrichment (6-mer frequency, TF over GST control)","1.38 fold enrichment (6-mer frequency, TF over GST control)","1.31 fold enrichment (6-mer frequency, TF over GST control)","1.34 fold enrichment (6-mer frequency, TF over GST control)","1.34 fold enrichment (6-mer frequency, TF over GST control)","1.37 fold enrichment (6-mer frequency, TF over GST control)","1.32 fold enrichment (6-mer frequency, TF over GST control)","1.25 fold enrichment (6-mer frequency, TF over GST control)","1.36 fold enrichment (6-mer frequency, TF over GST control)"
CGATAC,"1.19 fold enrichment (6-mer frequency, TF over GST control)","1.19 fold enrichment (6-mer frequency, TF over GST control)","1.27 fold enrichment (6-mer frequency, TF over GST control)","1.18 fold enrichment (6-mer frequency, TF over GST control)","1.19 fold enrichment (6-mer frequency, TF over GST control)","1.2 fold enrichment (6-mer frequency, TF over GST control)","1.15 fold enrichment (6-mer frequency, TF over GST control)","1.06 fold enrichment (6-mer frequency, TF over GST control)","1.14 fold enrichment (6-mer frequency, TF over GST control)"
TGCAAA,"1.13 fold enrichment (6-mer frequency, TF over GST control)","1.11 fold enrichment (6-mer frequency, TF over GST control)","1.07 fold enrichment (6-mer frequency, TF over GST control)","1.14 fold enrichment (6-mer frequency, TF over GST control)","1.19 fold enrichment (6-mer frequency, TF over GST control)","1.16 fold enrichment (6-mer frequency, TF over GST control)","1.14 fold enrichment (6-mer frequency, TF over GST control)","1.12 fold enrichment (6-mer frequency, TF over GST control)","1.14 fold enrichment (6-mer frequency, TF over GST control)"
TACGGC,"1.18 fold enrichment (6-mer frequency, TF over GST control)","1.25 fold enrichment (6-mer frequency, TF over GST control)","1.23 fold enrichment (6-mer frequency, TF over GST control)","1.24 fold enrichment (6-mer frequency, TF over GST control)","1.18 fold enrichment (6-mer frequency, TF over GST control)","1.2 fold enrichment (6-mer frequency, TF over GST control)","1.18 fold enrichment (6-mer frequency, TF over GST control)","1.25 fold enrichment (6-mer frequency, TF over GST control)","1.16 fold enrichment (6-mer frequency, TF over GST control)"
CTAGGC,"1.17 fold enrichment (6-mer frequency, TF over GST control)","1.1 fold enrichment (6-mer frequency, TF over GST control)","1.23 fold enrichment (6-mer frequency, TF over GST control)","1.13 fold enrichment (6-mer frequency, TF over GST control)","1.14 fold enrichment (6-mer frequency, TF over GST control)","1.01 fold enrichment (6-mer frequency, TF over GST control)","1.07 fold enrichment (6-mer frequency, TF over GST control)","1.05 fold enrichment (6-mer frequency, TF over GST control)","1.1 fold enrichment (6-mer frequency, TF over GST control)"
TCTGGG,"1.1 fold enrichment (6-mer frequency, TF over GST control)","1.06 fold enrichment (6-mer frequency, TF over GST control)","1.06 fold enrichment (6-mer frequency, TF over GST control)","1.04 fold enrichment (6-mer frequency, TF over GST control)","1.18 fold enrichment (6-mer frequency, TF over GST control)","1.09 fold enrichment (6-mer frequency, TF over GST control)","1.12 fold enrichment (6-mer frequency, TF over GST control)","1.02 fold enrichment (6-mer frequency, TF over GST control)","1.28 fold enrichment (6-mer frequency, TF over GST control)"
ACATTG,"1.24 fold enrichment (6-mer frequency, TF over GST control)","1.11 fold enrichment (6-mer frequency, TF over GST control)","1.17 fold enrichment (6-mer frequency, TF over GST control)","1.07 fold enrichment (6-mer frequency, TF over GST control)","1.13 fold enrichment (6-mer frequency, TF over GST control)","1.17 fold enrichment (6-mer frequency, TF over GST control)","1.04 fold enrichment (6-mer frequency, TF over GST control)","1.16 fold enrichment (6-mer frequency, TF over GST control)","1.11 fold enrichment (6-mer frequency, TF over GST control)"
